Screening results: PubChem BioAssay, National Center for Advancing Translational Sciences (NCATS)
nsP2pro primary: blocks chikungunya virus nsP2 protease peptide cleavage; AID 1964107; Potency, µM (doses to about 24.9 µM), for the others: at the highest dose activity change, negative = inhibition, most hits filed as inhibitors; FRET peptide cleavage, nsP2pro, fluorescence 1 h; hit rate 1.1% among 31,000; note: nearly all actives have a fitted effect of over 60% in size
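FRET cleavage of 2.5 uM peptide 2 by 150 nM CHIKV protease domain at pH 8.0 (Tris, Tween 20). Compounds at 7 concentrations (up to 25 uM) preincubated 15 min. Fluorescence read after 1 h at room temperature.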
nsP2 cell sec: cell-based CHIKV nsP2 protease inhibition, secondary | shares compounds with nsP2pro primary | cell-based CHIKV nsP2 protease reporter assay | Potency, µM (highest dose often 51.1 µM), inactives show at the highest dose activity change, negative = inhibition, actives largely listed as inhibitors | hit rate 10% among 450 | AID 1964100; note: nearly all actives have a fitted effect of over 70% in size
NSP2 full ctr: full-length CHIKV NSP2 protease inhibition, selectivity. Potency, µM (titrated, usually from 50.7 µM), for inactives: at the highest dose activity change, negative = inhibition, actives largely listed as inhibitors. shares compounds with nsP2pro primary. Full-length CHIKV NSP2 protease enzymatic counterscreen. hit rate 39% among 410; note: nearly all actives have a fitted effect of over 65% in size
Furin counterscr: inhibits human furin in a CHIKV nsP2 protease selectivity counterscreen; shares compounds with nsP2pro primary; Recombinant human furin enzymatic counterscreen, fluorogenic substrate; Potency, µM (top dose mostly 50.6 µM), for the others: at the highest dose activity change, negative = inhibition, hits mostly inhibitors; hit rate 6% among 410; AID 1964102
Target sequence (P09958 whole entry, looked up): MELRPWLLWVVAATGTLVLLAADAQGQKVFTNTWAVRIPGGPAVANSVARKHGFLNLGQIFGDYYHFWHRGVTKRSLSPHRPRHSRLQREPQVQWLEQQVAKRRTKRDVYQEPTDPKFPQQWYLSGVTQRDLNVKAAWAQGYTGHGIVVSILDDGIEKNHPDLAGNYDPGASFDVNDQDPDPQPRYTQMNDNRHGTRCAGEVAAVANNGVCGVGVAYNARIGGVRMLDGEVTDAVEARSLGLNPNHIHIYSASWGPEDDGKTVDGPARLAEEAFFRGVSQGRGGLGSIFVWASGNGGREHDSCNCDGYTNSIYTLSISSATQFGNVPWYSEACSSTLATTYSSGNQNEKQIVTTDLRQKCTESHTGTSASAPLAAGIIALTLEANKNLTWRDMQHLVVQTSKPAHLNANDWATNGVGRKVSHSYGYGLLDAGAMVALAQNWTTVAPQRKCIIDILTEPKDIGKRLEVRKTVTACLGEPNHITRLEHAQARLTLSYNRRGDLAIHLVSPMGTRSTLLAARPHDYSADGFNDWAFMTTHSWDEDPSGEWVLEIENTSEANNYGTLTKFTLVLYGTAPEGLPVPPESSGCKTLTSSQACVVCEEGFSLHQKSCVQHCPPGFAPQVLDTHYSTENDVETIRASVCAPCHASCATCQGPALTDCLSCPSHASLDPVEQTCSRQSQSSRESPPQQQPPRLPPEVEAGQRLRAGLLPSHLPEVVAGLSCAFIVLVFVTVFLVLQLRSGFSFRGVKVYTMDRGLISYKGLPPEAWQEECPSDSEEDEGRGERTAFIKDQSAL
NS23 peptide cs: selectivity test for CHIKV nsP2 protease inhibitors: endogenous NS2/3 peptide; shares compounds with nsP2pro primary; Purified CHIKV nsP2 protease, endogenous NS2/3 peptide cleavage; Potency, µM (top dose mostly 51 µM), inactives show top-dose activity change, negative = inhibition, most hits filed as inhibitors; hit rate 34% among 410; note: nearly all actives have a fitted effect of over 55% in size
Papain cs: selectivity counter-screen for CHIKV nsP2 protease inhibitors: papain; hit rate 5% among 410; shares compounds with nsP2pro primary; Potency, µM (series often up to 51 µM), for inactives: at the highest dose activity change, negative = inhibition, usual class: inhibitors; AID 1964104; purified papain protease activity, enzymatic inhibition
nsP2pro confirm: CHIKV nsP2 protease inhibition, confirmatory qHTS; hit rate 43% among 410; Potency, µM (doses to about 25.5 µM), inactives show at the top dose activity change, negative = inhibition, most hits filed as inhibitors; shares compounds with nsP2pro primary; CHIKV nsP2 protease enzymatic activity, qHTS; note: nearly all actives have a fitted effect of over 75% in size
HCV NS3 counter: selectivity counter-screen for CHIKV nsP2 protease inhibitors: HCV NS3/4A | shares compounds with nsP2pro primary | HCV NS3/4A protease biochemical counterscreen | Potency, µM (series often up to 50.9 µM), hits mostly inhibitors | hit rate 20% among 410 | AID 1964106; note: nearly all actives have a fitted effect of over 55% in size
An asterisk follows results filed as active; i = inactive; ? = inconclusive; [ ] = another dose, or the depositor's remark. This is one part of a sample in which hits are shown more often than they occur. Calls come from the whole dose curve. % is set by controls: 0 for no effect and ±100 for the full control effect; potency is the fitted concentration of half-maximal effect.

SMILES | nsP2pro primary | others
CC(C)n1nc(C#Cc2ccccc2)c2c(N)ncnc21 | 4.42µM* | nsP2 cell sec=87.0%;NSP2 full ctr=?;Furin counterscr=?;NS23 peptide cs=?;Papain cs=39.2%;nsP2pro confirm=7.98µM*;HCV NS3 counter=?
CCn1c(=O)c(-c2cc(NC(=O)Nc3ccccc3)c(F)cc2Br)cc2cnc(NC)cc21 | -0.9%
NC(=O)N/N=C/c1ccc([N+](=O)[O-])o1 | -26.0%
CC(=O)OC1[C@H]2[C@@H](C[C@@H](C)[C@@H]3C=CC(=O)[C@@]13C)OC(=O)[C@@H]2C (some centres undefined) | 13.6%
CC(C)(C)OC(=O)N1CCN(c2ccc(NCc3ncc(-c4ccc(C#N)cc4)o3)cc2)CC1 | i
Cc1ccc(OCCn2c(CCNC(=O)c3ccc(C)cc3)nc3ccccc32)cc1 | -24.2%
CC(NC(=O)[C@H](Cc1ccccc1)NC(=O)OCc1ccccc1)C(=O)CF (some centres undefined) | -28.0%
O=C(/C=C/c1ccc(O)cc1)OC[C@@]1(O)C=C[C@@H]2C(C(=O)O)=CO[C@@H](O[C@@H]3O[C@H](CO)[C@@H](O)[C@H](O)[C@H]3O)[C@@H]21 | 146.6%[10 µM]
COc1ccc(C(=O)N2CC(CO)C3(CCNCC3)C2)cc1 (centres undefined) | -4.0%
Oc1cccc(O)c1O | 8.81µM* | nsP2 cell sec=-19.3%;NSP2 full ctr=14.6µM*;Furin counterscr=-14.9%;NS23 peptide cs=8.19µM*;Papain cs=-12.2%;nsP2pro confirm=1.79µM*;HCV NS3 counter=3.26µM*
COCCNC(=O)C1CCC(=O)N1C1CCNCC1 (centres undefined) | 3.1%
OC[C@H]1O[C@H](OC[C@H]2O[C@H](O[C@]3(CO)O[C@H](CO)[C@@H](O)[C@@H]3O)[C@H](O)[C@@H](O)[C@@H]2O)[C@H](O)[C@@H](O)[C@H]1O | -17.8%
OC(CN1CCN(c2cccc(Cl)c2)CC1)C(c1ccccc1)c1ccccc1 (centres undefined) | 28.6%
C=CCNC(=O)c1cnn2c1CN(C(=O)OCc1ccccc1)CC2 | -10.8%
CC(C)=C[C@@H]1[C@H](CO[C@@H]2O[C@H](CO)[C@@H](O)[C@H](O)[C@H]2O)C1(C)C | 9.7%
Cc1ccc(-c2cn(CC3CCCN(c4cc(C)nc(N)n4)C3)nn2)cc1 (centres undefined) | -16.1%
O=C(COc1ccc(Cl)cc1)N1CCc2nn(CC3CC3)c(=O)n2CC1 | 0.2%
COc1ccc(NC(=O)c2c(NCc3sccc3C)sc3c2CCCC3)c(OC)c1 | -12.8%
NC(=O)c1cccc2[nH]c(-c3ccc([C@@H]4CCCN4)cc3F)nc12 | -8.3%
C/C(=C\CC/C(C)=C/CC[C@]1(C)CCc2cc(O)cc(C)c2O1)CC/C=C(\C)C(=O)O | 81.8%[10 µM]
Oc1ccc(NCCN2CCCC2)cc1 | 3.7%[39.2 µM]
C=C1C(=O)O[C@@H]2C[C@]3(C)[C@@H](CCC(C)=O)[C@@H]3C[C@H]12 | 16.9%
CNC(=O)[C@H]1C[C@]2(CCCCNC2=O)N(C(=O)c2cccc(C#N)c2)[C@H]1c1ccco1 | -3.9%
O=C(Nc1nnc(-c2cccs2)o1)c1ccc(Cl)cc1 | i
CN(CC(=O)Nc1ccc(N2CCOCC2)cc1)Cc1cccc2ccccc12 | -2.5%
SMILES | nsP2pro primary | others
CN(CCN1CCC(OC(=O)Nc2ccccc2-c2ccccc2)CC1)C(=O)c1ccc(CN2CCC(C(N)=O)CC2)cc1 | 1.3%
COC(=O)C1=C(C)NC(C)=C(C(=O)OCCc2ccc(N3CCN(C(c4ccccc4)c4ccccc4)CC3)cc2)C1c1cccc([N+](=O)[O-])c1 (centres undefined) | 1.2%
Cc1ccc(Nc2ncc(C(=O)N3CCN(c4cccc(Cl)c4)CC3)c3ccccc23)cc1Cl | -19.7%
Cc1ccnc(NC(=S)NCCNc2cccc(C(F)(F)F)c2)c1 | -7.8%
O=C(NCc1c[nH]c2ncccc12)c1cccnc1 | 2.7%[39.2 µM]
C=C1C(=O)O[C@@H]2C[C@H](C)[C@@H]3CC(=O)C(C)=C3C[C@H]12 | 0.442µM* | nsP2 cell sec=?;NSP2 full ctr=?;Furin counterscr=-6.7%;NS23 peptide cs=?;Papain cs=-2.8%;nsP2pro confirm=?;HCV NS3 counter=i
O=C(Nc1ccc(Br)cc1)c1ccc(Br)c(S(=O)(=O)N2CCCCC2)c1 | -4.4%
O=P(O)(O)OC1C(OP(=O)(O)O)C(OP(=O)(O)O)C(OP(=O)(O)O)C(OP(=O)(O)O)C1OP(=O)(O)O (centres undefined) | -12.7%
CC(C)Sc1ncc(Cl)c(C(=O)Nc2ccc(S(=O)(=O)N(C)c3ccccc3)cc2)n1 | -17.2%
O=C(Nc1ccc(N2CCC(c3ccccc3)C2)c(C(=O)O)c1)c1ccc(Cl)cc1 (centres undefined) | 3.55µM* | nsP2 cell sec=29.6%;NSP2 full ctr=3.66µM*;Furin counterscr=?;NS23 peptide cs=11.6µM*;Papain cs=8.7%;nsP2pro confirm=7.11µM*;HCV NS3 counter=3.66µM*
c1c(C2CC2)nnn1C1CNC1 | 8.91µM* | nsP2 cell sec=15.0%;NSP2 full ctr=-18.2%;Furin counterscr=-25.1%;NS23 peptide cs=?;Papain cs=-1.4%;nsP2pro confirm=?;HCV NS3 counter=?
CC(=O)c1ccc2c(c1)N(CCCN1CCN(CCO)CC1)c1ccccc1S2 | -8.8%
CC(=O)Nc1sc2c(c1-c1ccc(N[S+](C)(=O)[O-])cc1)CCNC2 | -6.7%
COC1(C[S@@](=O)c2ccccc2)CCN(CCc2c[nH]c3ccc(F)cc23)CC1 | ? | nsP2 cell sec=49.4%;NSP2 full ctr=-8.8%;Furin counterscr=-1.7%;NS23 peptide cs=-17.6%;Papain cs=-0.3%;nsP2pro confirm=-18.3%;HCV NS3 counter=i
Oc1cccc(-c2c3nc(c(-c4cccc(O)c4)c4ccc([nH]4)c(-c4cccc(O)c4)c4nc(c(-c5cccc(O)c5)c5ccc2[nH]5)CC4)C=C3)c1 | ? | nsP2 cell sec=1.5%;NSP2 full ctr=18.3µM*;Furin counterscr=2.3%;NS23 peptide cs=18.3µM*;Papain cs=?;nsP2pro confirm=14.2µM*;HCV NS3 counter=i
COc1nc2ccc(Br)cc2cc1[C@@H](c1ccccc1)[C@@](O)(CCN(C)C)c1cccc2ccccc12 | 1.24µM* | nsP2 cell sec=?;NSP2 full ctr=?;Furin counterscr=-13.4%;NS23 peptide cs=?;Papain cs=-25.3%;nsP2pro confirm=7.11µM*;HCV NS3 counter=i
O=C(c1cccc(C(F)(F)F)c1)N1CC(CO)C2(CCNCC2)C1 (centres undefined) | -4.0%
C[N+]1(C)[C@@H]2CC(OC(=O)C(O)(c3cccs3)c3cccs3)C[C@H]1[C@H]1O[C@@H]12 (some centres undefined) | -3.2%
CC(C)=CCC1C(=O)N(c2ccccc2)N(c2ccccc2)C1=O | -4.3%
O=C1c2ccccc2-c2nc3nnnn3nc21 (tested in a mixture with another compound) | ? | nsP2 cell sec=?;NSP2 full ctr=?;Furin counterscr=-18.6%;NS23 peptide cs=0.919µM*;Papain cs=-23.4%;nsP2pro confirm=?;HCV NS3 counter=i
COCCn1c(C)cc(C(=O)NC2CCc3nnc(C4CC4)n3CC2)c1C (centres undefined) | i
COCCNC(=O)c1cc2c(Cl)nc3ccc(C)cc3c2s1 | 12.8%
